Data as given in the supplement of paper PMC11732987, “Enantioselective OTUD7B fragment discovery through chemoproteomics screening and high-throughput optimisation” (Communications Chemistry, 2025).

Legend:
Test in all cases: log2 ratio of Biotin-Ahx-Ub-VS probe labelling (fragment/DMSO); higher = less target engagement (more negative = stronger competition), active = hit call of the paper (q ≤ 0.05, log2 ratio ≤ -1)
Conditions in all cases: compound concentration: 200 uM; treatment time: 3 h
USP42 = molecular target: T1, USP42 (UniProt Q9H9J4)
T1 sequence (whole entry): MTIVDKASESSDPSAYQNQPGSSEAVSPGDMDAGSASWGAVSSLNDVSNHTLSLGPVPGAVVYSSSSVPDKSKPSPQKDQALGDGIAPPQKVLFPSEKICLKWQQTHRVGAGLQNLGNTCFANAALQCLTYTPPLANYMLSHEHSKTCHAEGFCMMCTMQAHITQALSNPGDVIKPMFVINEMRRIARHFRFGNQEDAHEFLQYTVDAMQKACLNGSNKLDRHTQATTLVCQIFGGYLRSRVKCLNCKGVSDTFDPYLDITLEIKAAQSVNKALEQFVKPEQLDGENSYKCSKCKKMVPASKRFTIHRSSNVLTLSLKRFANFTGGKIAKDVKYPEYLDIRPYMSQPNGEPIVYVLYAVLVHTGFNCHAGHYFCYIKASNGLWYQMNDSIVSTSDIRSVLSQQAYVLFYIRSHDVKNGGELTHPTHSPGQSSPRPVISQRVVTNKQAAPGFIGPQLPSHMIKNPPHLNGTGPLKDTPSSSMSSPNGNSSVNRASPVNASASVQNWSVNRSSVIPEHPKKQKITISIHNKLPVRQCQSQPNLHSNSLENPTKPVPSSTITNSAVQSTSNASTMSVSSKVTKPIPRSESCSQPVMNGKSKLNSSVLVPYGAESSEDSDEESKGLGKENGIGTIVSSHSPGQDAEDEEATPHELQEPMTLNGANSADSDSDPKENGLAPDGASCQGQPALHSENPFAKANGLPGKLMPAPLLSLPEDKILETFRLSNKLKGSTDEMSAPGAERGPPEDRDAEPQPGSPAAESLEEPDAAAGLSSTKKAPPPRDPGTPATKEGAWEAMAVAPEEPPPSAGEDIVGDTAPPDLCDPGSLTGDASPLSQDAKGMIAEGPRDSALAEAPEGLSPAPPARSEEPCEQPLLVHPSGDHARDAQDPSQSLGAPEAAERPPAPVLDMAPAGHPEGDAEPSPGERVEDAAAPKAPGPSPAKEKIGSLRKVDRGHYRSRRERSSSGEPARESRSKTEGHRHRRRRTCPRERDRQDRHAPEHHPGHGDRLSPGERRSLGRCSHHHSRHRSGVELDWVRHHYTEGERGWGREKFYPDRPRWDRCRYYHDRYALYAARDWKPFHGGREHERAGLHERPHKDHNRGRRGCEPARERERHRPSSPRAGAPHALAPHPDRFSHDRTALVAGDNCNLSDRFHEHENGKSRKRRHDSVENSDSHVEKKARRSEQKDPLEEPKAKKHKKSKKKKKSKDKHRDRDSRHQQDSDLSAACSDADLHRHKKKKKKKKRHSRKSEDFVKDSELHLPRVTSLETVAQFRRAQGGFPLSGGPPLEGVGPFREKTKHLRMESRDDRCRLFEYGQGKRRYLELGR
How it was run: (§1)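 HEK293T lysate (495 µg per sample, in Tris/CHAPS/IGEPAL buffer with protease inhibitors) was exposed in triplicate for 3 h to fragment at 200 µM or to vehicle, then to Biotin-Ahx-Ub-VS at 0.5 µM final for 1 h. Labelled DUBs were enriched on NeutrAvidin, digested with LysC and trypsin, and analysed by diaPASEF LC-MS/MS. Spectronaut label-free quantities were normalised to the global median, and values are average log2 ratios of fragment over vehicle from an unpaired t-test. Only proteins with ≥2 unique peptides were used.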

USP46 = USP46 (UniProt P62068)
How it was run: as §1

USP47 = molecular target: T2, USP47 (UniProt Q96K76)
T2 sequence (whole entry): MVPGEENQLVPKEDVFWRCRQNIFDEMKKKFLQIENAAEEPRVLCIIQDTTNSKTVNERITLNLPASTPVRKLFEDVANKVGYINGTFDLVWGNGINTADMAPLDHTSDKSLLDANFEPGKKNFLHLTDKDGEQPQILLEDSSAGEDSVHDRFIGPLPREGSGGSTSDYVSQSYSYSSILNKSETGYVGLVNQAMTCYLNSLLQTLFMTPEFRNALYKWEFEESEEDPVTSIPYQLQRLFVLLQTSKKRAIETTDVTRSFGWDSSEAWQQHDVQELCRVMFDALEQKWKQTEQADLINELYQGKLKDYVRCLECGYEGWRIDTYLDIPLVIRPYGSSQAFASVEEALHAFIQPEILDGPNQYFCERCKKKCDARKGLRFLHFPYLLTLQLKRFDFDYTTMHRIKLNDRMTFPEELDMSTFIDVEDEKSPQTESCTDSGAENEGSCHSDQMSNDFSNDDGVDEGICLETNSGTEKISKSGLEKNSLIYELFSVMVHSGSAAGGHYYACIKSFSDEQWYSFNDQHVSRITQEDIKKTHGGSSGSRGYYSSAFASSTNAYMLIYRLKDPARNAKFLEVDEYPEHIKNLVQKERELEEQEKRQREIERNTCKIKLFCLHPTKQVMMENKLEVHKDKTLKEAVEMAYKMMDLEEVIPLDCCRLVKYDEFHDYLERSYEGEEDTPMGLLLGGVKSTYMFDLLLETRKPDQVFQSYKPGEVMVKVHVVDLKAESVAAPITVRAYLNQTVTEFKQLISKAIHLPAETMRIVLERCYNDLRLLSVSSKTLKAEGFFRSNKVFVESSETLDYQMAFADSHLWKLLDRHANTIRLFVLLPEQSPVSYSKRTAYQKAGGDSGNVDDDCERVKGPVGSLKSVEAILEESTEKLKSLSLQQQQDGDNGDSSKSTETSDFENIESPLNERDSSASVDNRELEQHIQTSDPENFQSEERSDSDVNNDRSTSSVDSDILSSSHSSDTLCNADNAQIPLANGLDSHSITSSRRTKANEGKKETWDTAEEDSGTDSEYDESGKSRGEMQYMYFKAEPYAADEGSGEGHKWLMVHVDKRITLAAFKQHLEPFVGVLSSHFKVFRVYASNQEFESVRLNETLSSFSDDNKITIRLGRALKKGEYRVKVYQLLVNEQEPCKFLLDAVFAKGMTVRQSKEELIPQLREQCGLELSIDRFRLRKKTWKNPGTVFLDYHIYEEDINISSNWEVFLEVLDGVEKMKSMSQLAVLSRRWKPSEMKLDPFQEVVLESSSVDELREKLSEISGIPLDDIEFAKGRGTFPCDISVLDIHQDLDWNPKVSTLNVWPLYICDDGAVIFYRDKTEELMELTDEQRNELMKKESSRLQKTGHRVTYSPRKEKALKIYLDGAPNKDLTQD
How it was run: as §1

USP48 = molecular target: T3, USP48 (UniProt Q86UV5)
T3 sequence (whole entry): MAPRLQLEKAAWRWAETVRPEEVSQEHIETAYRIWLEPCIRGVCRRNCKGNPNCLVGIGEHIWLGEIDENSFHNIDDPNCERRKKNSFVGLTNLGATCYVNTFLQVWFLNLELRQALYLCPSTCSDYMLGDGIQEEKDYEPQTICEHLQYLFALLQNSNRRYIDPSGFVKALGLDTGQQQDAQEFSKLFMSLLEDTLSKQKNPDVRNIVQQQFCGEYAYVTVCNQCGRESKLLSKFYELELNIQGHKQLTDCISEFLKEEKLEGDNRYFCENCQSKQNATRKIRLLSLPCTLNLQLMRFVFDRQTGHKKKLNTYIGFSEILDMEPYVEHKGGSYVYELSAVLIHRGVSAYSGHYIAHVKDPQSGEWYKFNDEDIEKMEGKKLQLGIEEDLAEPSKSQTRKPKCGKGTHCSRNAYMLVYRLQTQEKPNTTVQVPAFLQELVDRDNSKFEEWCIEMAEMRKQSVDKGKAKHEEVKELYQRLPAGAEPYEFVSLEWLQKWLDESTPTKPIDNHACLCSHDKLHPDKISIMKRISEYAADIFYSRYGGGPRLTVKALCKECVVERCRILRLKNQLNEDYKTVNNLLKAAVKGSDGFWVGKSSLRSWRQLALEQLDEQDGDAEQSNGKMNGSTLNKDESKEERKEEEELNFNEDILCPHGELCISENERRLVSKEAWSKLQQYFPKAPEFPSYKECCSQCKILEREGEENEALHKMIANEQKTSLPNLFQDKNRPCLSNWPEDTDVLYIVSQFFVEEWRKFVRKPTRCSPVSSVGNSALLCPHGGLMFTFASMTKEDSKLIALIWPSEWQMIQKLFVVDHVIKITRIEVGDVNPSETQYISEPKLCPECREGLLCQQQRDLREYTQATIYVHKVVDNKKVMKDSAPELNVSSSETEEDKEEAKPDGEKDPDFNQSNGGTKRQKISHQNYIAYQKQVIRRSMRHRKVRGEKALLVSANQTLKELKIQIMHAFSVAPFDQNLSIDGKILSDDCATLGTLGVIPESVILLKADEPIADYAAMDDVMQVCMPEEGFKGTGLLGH
How it was run: as §1

USP5 = molecular target: T4, USP5 (UniProt P45974)
T4 sequence (whole entry): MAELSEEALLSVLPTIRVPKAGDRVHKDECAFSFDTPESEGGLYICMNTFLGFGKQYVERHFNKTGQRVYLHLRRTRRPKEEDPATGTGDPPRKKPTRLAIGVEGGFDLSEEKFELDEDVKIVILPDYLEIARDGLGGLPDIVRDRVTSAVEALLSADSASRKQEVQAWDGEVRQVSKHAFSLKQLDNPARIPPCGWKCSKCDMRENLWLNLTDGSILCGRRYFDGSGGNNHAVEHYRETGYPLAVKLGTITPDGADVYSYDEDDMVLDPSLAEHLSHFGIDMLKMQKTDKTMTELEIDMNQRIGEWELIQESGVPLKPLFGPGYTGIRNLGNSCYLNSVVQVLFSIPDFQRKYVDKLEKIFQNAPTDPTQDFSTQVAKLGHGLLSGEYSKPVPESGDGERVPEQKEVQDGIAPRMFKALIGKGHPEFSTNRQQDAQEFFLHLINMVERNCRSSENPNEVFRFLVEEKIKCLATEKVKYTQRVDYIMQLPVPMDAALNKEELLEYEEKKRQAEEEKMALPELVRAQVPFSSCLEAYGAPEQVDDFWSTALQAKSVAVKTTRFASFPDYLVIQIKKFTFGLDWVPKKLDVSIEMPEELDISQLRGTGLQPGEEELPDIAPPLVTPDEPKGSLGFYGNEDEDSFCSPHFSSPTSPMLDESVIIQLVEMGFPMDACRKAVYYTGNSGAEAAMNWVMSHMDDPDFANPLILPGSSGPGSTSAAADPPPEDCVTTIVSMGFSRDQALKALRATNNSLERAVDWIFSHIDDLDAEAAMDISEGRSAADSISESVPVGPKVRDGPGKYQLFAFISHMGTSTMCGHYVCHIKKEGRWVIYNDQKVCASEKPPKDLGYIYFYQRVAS
How it was run: as §1

USP54 = USP54 (UniProt Q70EL1)
How it was run: as §1

USP7 = USP7 (UniProt Q93009)
How it was run: as §1

USP8 = molecular target: T5, USP8 (UniProt P40818)
T5 sequence (whole entry): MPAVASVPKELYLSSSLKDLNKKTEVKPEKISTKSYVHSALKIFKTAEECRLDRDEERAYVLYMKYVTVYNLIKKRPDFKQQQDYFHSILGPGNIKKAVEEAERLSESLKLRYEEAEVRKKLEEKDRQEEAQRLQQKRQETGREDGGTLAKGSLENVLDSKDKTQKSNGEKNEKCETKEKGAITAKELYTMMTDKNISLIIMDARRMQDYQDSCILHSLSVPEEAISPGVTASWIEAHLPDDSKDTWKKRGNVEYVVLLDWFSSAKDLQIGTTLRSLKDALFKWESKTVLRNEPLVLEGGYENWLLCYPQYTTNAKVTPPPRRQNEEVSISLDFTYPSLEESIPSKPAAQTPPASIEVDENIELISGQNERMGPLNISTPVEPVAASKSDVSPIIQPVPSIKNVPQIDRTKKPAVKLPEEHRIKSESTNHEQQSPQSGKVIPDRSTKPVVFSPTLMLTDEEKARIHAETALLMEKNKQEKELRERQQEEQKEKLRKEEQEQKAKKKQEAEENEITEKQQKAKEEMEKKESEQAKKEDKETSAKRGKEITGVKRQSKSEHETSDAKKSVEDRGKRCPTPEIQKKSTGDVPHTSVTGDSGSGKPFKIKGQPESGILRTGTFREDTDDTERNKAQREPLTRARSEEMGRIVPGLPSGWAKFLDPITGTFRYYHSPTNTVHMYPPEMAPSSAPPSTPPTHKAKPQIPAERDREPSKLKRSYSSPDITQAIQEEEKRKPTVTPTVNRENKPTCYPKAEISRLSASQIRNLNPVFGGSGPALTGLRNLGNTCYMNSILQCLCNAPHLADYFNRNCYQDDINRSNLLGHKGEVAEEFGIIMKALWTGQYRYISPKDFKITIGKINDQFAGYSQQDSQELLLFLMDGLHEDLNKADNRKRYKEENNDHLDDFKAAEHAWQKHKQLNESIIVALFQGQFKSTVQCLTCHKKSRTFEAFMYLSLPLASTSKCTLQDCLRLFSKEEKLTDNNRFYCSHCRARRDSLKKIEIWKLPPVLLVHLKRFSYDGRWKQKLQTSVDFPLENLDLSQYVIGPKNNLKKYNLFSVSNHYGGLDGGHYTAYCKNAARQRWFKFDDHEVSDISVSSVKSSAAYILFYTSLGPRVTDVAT
How it was run: as §1

Measured: log2 ratio of Biotin-Ahx-Ub-VS probe labelling

Chain of USP7 (Q93009 whole entry, looked up): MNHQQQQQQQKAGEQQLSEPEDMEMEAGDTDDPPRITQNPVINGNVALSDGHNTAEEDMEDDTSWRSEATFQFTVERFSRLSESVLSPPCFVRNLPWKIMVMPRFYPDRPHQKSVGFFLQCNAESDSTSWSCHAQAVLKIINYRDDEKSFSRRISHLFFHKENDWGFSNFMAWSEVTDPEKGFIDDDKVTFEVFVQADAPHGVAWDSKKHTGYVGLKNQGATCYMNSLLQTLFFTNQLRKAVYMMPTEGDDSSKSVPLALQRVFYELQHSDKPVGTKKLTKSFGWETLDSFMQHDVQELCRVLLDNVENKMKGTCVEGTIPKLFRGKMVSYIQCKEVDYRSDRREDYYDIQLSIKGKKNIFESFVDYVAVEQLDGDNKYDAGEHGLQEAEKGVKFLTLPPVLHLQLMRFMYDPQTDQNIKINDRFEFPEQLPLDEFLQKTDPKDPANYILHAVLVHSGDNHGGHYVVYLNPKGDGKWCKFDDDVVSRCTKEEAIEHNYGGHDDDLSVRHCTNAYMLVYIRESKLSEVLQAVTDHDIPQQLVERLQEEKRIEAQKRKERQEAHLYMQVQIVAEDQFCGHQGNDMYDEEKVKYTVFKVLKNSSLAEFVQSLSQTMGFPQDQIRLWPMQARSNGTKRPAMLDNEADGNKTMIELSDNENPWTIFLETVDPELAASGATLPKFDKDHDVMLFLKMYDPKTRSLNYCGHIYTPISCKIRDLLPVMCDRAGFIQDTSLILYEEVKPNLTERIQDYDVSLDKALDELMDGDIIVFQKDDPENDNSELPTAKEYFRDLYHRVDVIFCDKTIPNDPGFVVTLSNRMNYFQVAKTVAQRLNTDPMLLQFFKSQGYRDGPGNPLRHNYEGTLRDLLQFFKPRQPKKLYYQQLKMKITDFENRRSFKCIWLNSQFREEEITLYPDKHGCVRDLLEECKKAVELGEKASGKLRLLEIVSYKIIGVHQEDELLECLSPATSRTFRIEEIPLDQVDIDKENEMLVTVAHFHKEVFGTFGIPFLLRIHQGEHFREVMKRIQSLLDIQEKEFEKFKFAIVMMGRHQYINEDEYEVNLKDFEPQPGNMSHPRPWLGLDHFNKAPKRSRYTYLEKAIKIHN
Chain of USP46 (P62068 whole entry): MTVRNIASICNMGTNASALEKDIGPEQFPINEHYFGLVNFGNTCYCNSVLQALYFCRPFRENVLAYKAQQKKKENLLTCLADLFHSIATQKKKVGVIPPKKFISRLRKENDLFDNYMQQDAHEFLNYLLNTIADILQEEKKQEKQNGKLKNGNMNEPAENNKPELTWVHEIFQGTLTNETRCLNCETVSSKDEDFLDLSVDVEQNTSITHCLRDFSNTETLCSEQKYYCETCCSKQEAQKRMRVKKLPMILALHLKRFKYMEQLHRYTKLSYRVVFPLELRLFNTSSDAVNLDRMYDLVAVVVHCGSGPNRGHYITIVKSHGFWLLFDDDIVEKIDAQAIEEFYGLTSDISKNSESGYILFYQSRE
Chain of USP54 (Q70EL1 whole entry): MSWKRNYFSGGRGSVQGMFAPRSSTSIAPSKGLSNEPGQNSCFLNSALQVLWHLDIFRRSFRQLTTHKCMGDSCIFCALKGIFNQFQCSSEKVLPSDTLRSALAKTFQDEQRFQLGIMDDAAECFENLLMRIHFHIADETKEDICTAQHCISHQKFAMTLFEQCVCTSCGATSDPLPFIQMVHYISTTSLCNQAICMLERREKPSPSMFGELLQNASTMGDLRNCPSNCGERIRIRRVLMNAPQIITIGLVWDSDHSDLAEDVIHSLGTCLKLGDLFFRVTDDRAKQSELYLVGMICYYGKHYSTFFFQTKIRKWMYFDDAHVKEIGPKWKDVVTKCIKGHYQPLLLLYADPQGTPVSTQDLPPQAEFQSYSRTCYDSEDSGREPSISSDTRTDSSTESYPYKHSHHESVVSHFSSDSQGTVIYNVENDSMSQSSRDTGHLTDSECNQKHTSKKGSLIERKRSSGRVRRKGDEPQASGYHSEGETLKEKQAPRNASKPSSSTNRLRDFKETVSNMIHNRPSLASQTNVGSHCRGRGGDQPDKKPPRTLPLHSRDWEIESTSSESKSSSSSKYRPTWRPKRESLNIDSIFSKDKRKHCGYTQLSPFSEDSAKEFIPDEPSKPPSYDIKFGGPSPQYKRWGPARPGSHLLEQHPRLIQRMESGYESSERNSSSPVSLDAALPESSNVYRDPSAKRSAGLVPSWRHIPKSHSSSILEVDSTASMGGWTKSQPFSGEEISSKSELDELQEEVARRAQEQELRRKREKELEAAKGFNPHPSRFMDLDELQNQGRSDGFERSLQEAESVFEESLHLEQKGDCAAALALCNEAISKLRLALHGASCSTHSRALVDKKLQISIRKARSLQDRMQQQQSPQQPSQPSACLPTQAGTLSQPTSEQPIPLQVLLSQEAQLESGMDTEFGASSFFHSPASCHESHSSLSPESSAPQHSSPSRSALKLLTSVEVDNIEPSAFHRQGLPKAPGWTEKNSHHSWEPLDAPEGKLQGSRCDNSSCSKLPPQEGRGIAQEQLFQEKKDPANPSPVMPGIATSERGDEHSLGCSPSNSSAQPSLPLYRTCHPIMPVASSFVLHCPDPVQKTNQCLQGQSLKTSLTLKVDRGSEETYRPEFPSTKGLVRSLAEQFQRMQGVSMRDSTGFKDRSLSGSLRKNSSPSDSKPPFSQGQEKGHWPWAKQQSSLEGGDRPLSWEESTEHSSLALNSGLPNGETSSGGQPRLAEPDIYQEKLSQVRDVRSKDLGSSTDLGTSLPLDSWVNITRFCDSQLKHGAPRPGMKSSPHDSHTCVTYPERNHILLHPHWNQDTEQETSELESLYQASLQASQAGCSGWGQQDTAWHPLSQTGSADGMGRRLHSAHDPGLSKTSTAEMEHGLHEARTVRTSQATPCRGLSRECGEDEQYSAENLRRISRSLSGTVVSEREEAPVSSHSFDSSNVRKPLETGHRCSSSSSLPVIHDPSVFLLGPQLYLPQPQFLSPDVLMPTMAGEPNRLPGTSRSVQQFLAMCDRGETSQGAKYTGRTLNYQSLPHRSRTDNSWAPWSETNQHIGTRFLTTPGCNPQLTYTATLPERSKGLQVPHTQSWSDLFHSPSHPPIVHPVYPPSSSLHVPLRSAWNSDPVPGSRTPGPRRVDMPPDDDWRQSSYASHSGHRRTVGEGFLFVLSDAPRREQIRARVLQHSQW

O=C(CCl)Nc1ccc(F)cc1F
inactive: USP42 -0.555 | USP46 -0.0216 | USP47 -0.211 | USP48 -0.0331 | USP5 -0.0493 | USP54 0.615 | USP7 -0.0738 | USP8 -0.257
